PubChem BioAssay (NCATS)
Records with an inconclusive call do not appear. Values without a mark were called inactive. Activity calls are given as the source filed them. Calls come from the whole dose curve; as a rule, active = well fitted curve in the direction sought with a large enough effect; inconclusive = small, poorly fitted or top-dose-only effect, or another doubt; inactive = no such curve, though single readings can be large; an effect the other way counts as inactive or inconclusive.

System: Zika virus NS2B-NS3 protease
Experiment: Primary screen GU AMC qHTS for Zika virus inhibitors (AID 1347154); note: nearly all actives have a fitted effect of over 70% in size;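 for activity change, negative = inhibition: 0% = no-inhibitor control and -100% = no-enzyme control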
Details: Zika NS2B-NS3 unlinked protease, AMC fluorogenic substrate; series mostly up to 54.1 µM; activity change, negative = inhibition: at the top concentration
Outline: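 Unlinked Zika NS2B hydrophilic domain–NS3 protease complex at 25 nM in 10 mM Tris-HCl pH 8.0, 0.01% Tween 20, with an AMC peptide substrate. Fluorescence change (340/450 nm) over 15 min at room temperature, normalized to controls, fitted to 4-parameter Hill.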
Potency is the fitted concentration of half-maximal effect.

SMILES	activity change, negative = inhibition [%]	Potency
O=C(O)c1ccccc1C(=O)Nc1ccc(-c2ccccc2)cc1	-3.21	–
NC(=O)c1cnc(-c2ccc(C3(N)CCC3)cc2)c(-c2ccccc2)c1	4.3	–
COc1cc2c(cc1OC)CN(CCc1ccc(NC(=O)c3cc(OC)c(OC)cc3NC(=O)c3cnc4ccccc4c3)cc1)CC2	-0.525	–
CC[C@]1(O)C[C@@H]2CN(CCc3c([nH]c4ccccc34)[C@@](C(=O)OC)(c3cc4c(cc3OC)N(C)[C@H]3[C@@](O)(C(=O)OC)[C@H](OC(C)=O)[C@]5(CC)C=CCN6CC[C@]43[C@@H]65)C2)C1	–	inactive
O=C(Nc1ccccc1-c1cn2c(CN3CCNCC3)csc2n1)c1cnc2ccccc2n1	-8.48	–
O=C(NCc1ccccc1)c1csc(Nc2ccncn2)n1	-2.53	–
COc1ccc2c(Oc3ccc(NC(=O)c4c(C)n(CC(C)(C)O)n(-c5ccccc5)c4=O)nc3)ccnc2c1	-8.2	–
COc1ccc(C2Sc3ccccc3N(CCN(C)C)C(=O)C2OC(C)=O)cc1 (stereo not given)	–	inactive
CN(C[C@@H]1COCCO1)S(=O)(=O)Nc1ccc2ccc3ncc(-c4cnn(C)c4)cc3c(=O)c2c1	-6.88	–
CC(=O)N(C)C1(c2ccccc2)CCN(CCC[C@]2(c3ccc(Cl)c(Cl)c3)CCCN(C(=O)c3ccccc3)C2)CC1	-5.02	–
COc1cc(Nc2ncc(F)c(Nc3ccc4c(n3)NC(=O)C(C)(C)O4)n2)cc(OC)c1OC	14.7	–
COc1ncc(-c2ccc3nccc(-c4ccnnc4)c3c2)cc1NS(=O)(=O)c1ccc(F)cc1F	-2.02	–
COCCOc1nc(-c2ccc(Cl)c(Cl)c2)n(-c2ccc(NC(=O)CCl)cc2)n1	0.0497	–
CNC1CCC(N(Cc2cccc(-c3ccncc3)c2)C(=O)c2sc3c(F)ccc(F)c3c2Cl)CC1 (stereo not given)	3.22	–
CN(C)C1CCN(C(=O)c2ccc(NC(=O)Nc3nc(N4CCOCC4)nc(N4CCOCC4)n3)cc2)CC1	13.7	–
O=c1cc(CN2CCOCC2)occ1OCCCCCSc1ccnc2cc(C(F)(F)F)ccc12	7.91	–
CO[C@H]1C=CO[C@@]2(C)Oc3c(C)c(O)c4c(O)c(c5c(c4c3C2=O)NC2(CCN(CC(C)C)CC2)N=5)=NC(=O)C(C)=CC=C[C@H](C)[C@H](O)[C@@H](C)[C@@H](O)[C@@H](C)[C@H](OC(C)=O)[C@H]1C	-5.35	–
NC(=O)c1cccc(-c2cc(Nc3ccc(OC(F)(F)F)cc3)ncn2)c1	-7.13	–
CCOC(=O)C1=C(N)Oc2ccc(Br)cc2C1C(C#N)C(=O)OCC (stereo not given)	–	inactive
O=C(O)CCc1nc(-c2ccccc2)c(-c2ccccc2)o1	-3.53	–
Cc1nc(N)sc1-c1ccnc(Nc2ccc(N3CCOCC3)cc2)n1	8.84	–
COc1ccc(Cc2ccc(NC(N)=O)cc2)cc1-c1cccc(Cl)c1	-14.6	–
CC(C)(C)Cn1c(N)nc2ccc(-c3[nH]c(C(C)(C)C)nc3-c3ccc(F)cc3)nc21	–	10.8 µM (active)
COc1cc2ncnc(-n3nc(-c4ccccn4)nc3N)c2cc1OC	10.9	–
CS(=O)(=O)N(Cc1ccco1)CC(O)Cn1c2ccccc2c2ccccc21 (stereo not given)	-4	–
CC(C)C(=O)Oc1ccc(CO)cc1[C@H](CCN(C(C)C)C(C)C)c1ccccc1	-2.22	–
CN1CCN(CCOc2cc(OC3CCOCC3)c3c(Nc4c(Cl)ccc5c4OCO5)ncnc3c2)CC1	6.43	–
Cc1ccccc1C(C(=O)NC1CCCCC1)N(C(=O)Cn1ccnc1C)c1cccc(F)c1 (stereo not given)	-7.35	–
O=c1[nH]cnc2c1ncn2[C@H]1CC[C@@H](CO)O1	6.55	–

System: Zika virus NS2B-NS3 protease (unlinked complex)
Experiment: Primary screen GU Rhodamine qHTS for Zika virus inhibitors: Unlinked NS2B-NS3 protease assay (AID 1347159); note: nearly all actives have a fitted effect of over 60% in size; for activity change, negative = inhibition: % is set by controls: 0 for no effect and ±100 for the full control effect
Details: Recombinant ZIKV NS2B-NS3 protease, Rhodamine110 substrate fluorescence; series mostly up to 107 µM; activity change, negative = inhibition: at the top concentration
Outline: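 A qHTS format was used, with compound concentrations ranging up to 114 microM. Each compound was preincubated with 25 nM NS2B-NS3 protease, and the substrate was then added at 1.5 microM. Curves were fitted with a 4-parameter Hill model.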

SMILES	activity change, negative = inhibition	Potency
O=C(O)c1ccccc1C(=O)Nc1ccc(-c2ccccc2)cc1	-28.5%	–
NC(=O)c1cnc(-c2ccc(C3(N)CCC3)cc2)c(-c2ccccc2)c1	47.5%	–
COc1cc2c(cc1OC)CN(CCc1ccc(NC(=O)c3cc(OC)c(OC)cc3NC(=O)c3cnc4ccccc4c3)cc1)CC2	15%	–
O=C(Nc1ccccc1-c1cn2c(CN3CCNCC3)csc2n1)c1cnc2ccccc2n1	-19.3%	–
O=C(NCc1ccccc1)c1csc(Nc2ccncn2)n1	-27.1%	–
COc1ccc2c(Oc3ccc(NC(=O)c4c(C)n(CC(C)(C)O)n(-c5ccccc5)c4=O)nc3)ccnc2c1	17.6%	–
COc1ccc(C2Sc3ccccc3N(CCN(C)C)C(=O)C2OC(C)=O)cc1 (stereo not given)	8.71% [at 57.1 µM]	–
CN(C[C@@H]1COCCO1)S(=O)(=O)Nc1ccc2ccc3ncc(-c4cnn(C)c4)cc3c(=O)c2c1	-18.1%	–
CC(=O)N(C)C1(c2ccccc2)CCN(CCC[C@]2(c3ccc(Cl)c(Cl)c3)CCCN(C(=O)c3ccccc3)C2)CC1	94.4%	–
COCCOc1nc(-c2ccc(Cl)c(Cl)c2)n(-c2ccc(NC(=O)CCl)cc2)n1	4.48%	–
CNC1CCC(N(Cc2cccc(-c3ccncc3)c2)C(=O)c2sc3c(F)ccc(F)c3c2Cl)CC1 (stereo not given)	92.4%	–
CN(C)C1CCN(C(=O)c2ccc(NC(=O)Nc3nc(N4CCOCC4)nc(N4CCOCC4)n3)cc2)CC1	-11.1% [at 57.1 µM]	–
O=c1cc(CN2CCOCC2)occ1OCCCCCSc1ccnc2cc(C(F)(F)F)ccc12	0.535%	–
COCCOC(=O)C1=C(C)NC2=C(C(=O)CC(c3ccccc3OC)C2)C1c1cccc(O)c1 (stereo not given)	10.6%	–
CO[C@H]1C=CO[C@@]2(C)Oc3c(C)c(O)c4c(O)c(c5c(c4c3C2=O)NC2(CCN(CC(C)C)CC2)N=5)=NC(=O)C(C)=CC=C[C@H](C)[C@H](O)[C@@H](C)[C@@H](O)[C@@H](C)[C@H](OC(C)=O)[C@H]1C	-26.4%	–
NC(=O)c1cccc(-c2cc(Nc3ccc(OC(F)(F)F)cc3)ncn2)c1	-16.3%	–

SMILES	activity change, negative = inhibition	Potency
Cc1nc(N)sc1-c1ccnc(Nc2ccc(N3CCOCC3)cc2)n1	12.8%	–
COc1ccc(Cc2ccc(NC(N)=O)cc2)cc1-c1cccc(Cl)c1	183%	–
CN(C)Cc1ccc(-c2nc3cccc4c3n2CCNC4=O)cc1	8.4%	–
CC(C)(C)Cn1c(N)nc2ccc(-c3[nH]c(C(C)(C)C)nc3-c3ccc(F)cc3)nc21	86.6%	–
CCn1c(C(=O)N(C2CC2)C2CC2)cc2c3c(ncn3C)c(Nc3cc(C)n(C)n3)nc21	7.92%	–
COc1cc2ncnc(-n3nc(-c4ccccn4)nc3N)c2cc1OC	46% [at 57.1 µM]	–
CS(=O)(=O)N(Cc1ccco1)CC(O)Cn1c2ccccc2c2ccccc21 (stereo not given)	-0.732%	–
CC(C)(C)OC(=O)N[C@H]1CCCCCC=C[C@@H]2C[C@@]2(C(=O)NS(=O)(=O)C2CC2)NC(=O)[C@@H]2C[C@@H](OC(=O)N3Cc4cccc(F)c4C3)CN2C1=O	–	35.5 µM (active)
CC(C)C(=O)Oc1ccc(CO)cc1[C@H](CCN(C(C)C)C(C)C)c1ccccc1	33.3%	–
CN1CCN(CCOc2cc(OC3CCOCC3)c3c(Nc4c(Cl)ccc5c4OCO5)ncnc3c2)CC1	42.1%	–
CC(C)n1nc(-c2ccc3oc(N)nc3c2)c2c(N)ncnc21	18.6%	–
Cc1ccccc1C(C(=O)NC1CCCCC1)N(C(=O)Cn1ccnc1C)c1cccc(F)c1 (stereo not given)	4.53%	–
O=c1[nH]cnc2c1ncn2[C@H]1CC[C@@H](CO)O1	4.54%	–
Cc1c(NC(=O)c2ccc(C(C)(C)C)cc2)cccc1-c1cn(C)c(=O)c(Nc2ccc(C(=O)N3CCOCC3)cc2)n1	-4.92%	–
COc1cc2nc(-c3ccc(N4CCN(C)CC4)cc3)nc(NCCN3CCOCC3)c2cc1OC	231%	–
